# Hits are enriched below; roughly 1.9% of the tested compounds scored in any of these assays.
# Epigenetic reg: Quantitative High-Throughput Screen for Regulators of Epigenetic Control; murine LDR cells, GFP reporter derepression, 30 h; Potency, µM (highest dose often 53.9 µM), hits mostly activators; hit rate 0.2% among 280,000; active = well fitted activation curve with a large enough effect; inconclusive = small, poorly fitted or top-dose-only effect; also: nearly all actives have a fitted effect of over 60% in size
#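 GFP-positive cell count by laser-scanning cytometry (objects 20–120 um) after 30 h, 37 C compound exposure of murine LDR cells; reporter is CMV-GFP integrated at a silenced locus, inducible by HDAC or DNMT inhibitors.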
# CXXC DNA block: qHTS Fluorescence Polarization Assay for Inhibitors of MLL CXXC domain - DNA interaction | MLL-CXXC / FITC-HOXA9 DNA fluorescence polarization | Potency, µM (titrated, usually from 115 µM), actives largely listed as inhibitors | Histone-lysine N-methyltransferase 2A (Homo sapiens), Q03164 | AID 2662, 2010 | hit rate 0.037% among 290,000; active = well fitted inhibition curve with a large enough effect in the polarisation, with a control signal flat, not every such curve was filed as active; inconclusive = small, poorly fitted or top-dose-only effect, or effect the other way, or a change in a side signal; inactive = no such curve, though single readings can be large or run the other way; the % refers to the polarisation
#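 Steps: dispense CXXC domain solution (7 uM) → pin compounds or unlabeled HOX-A9 DNA control → 5 min ambient → add FLSN-HOX-A9 solution (50 nM) → spin → 30 min ambient → fluorescence polarization. Tris pH 7.5/NaCl/DTT/BSA buffer.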
# PINK1 expr mod: A Quantitative High throughput Screen to Identify Chemical Modulators of PINK1 Expression; hit rate 0.2% among 410,000; Potency, µM (highest dose often 76.6 µM), actives largely listed as activators; PINK1 immunofluorescence, high-content cytometry, 24 h; active = well fitted activation curve with a large enough effect; inconclusive = small, poorly fitted or top-dose-only effect; cell line not stated here; also: nearly all actives have a fitted effect of over 65% in size
#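 PINK1 protein, normally rapidly degraded, was detected by immunofluorescence after 24 hour compound treatment of a stable cell line. Titration data (5 concentrations) came from laser-scanning cytometry, with CCCP-treated wells as controls.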
# ClpP mod: qHTS Assay for Activators of ClpP. ATP-dependent Clp protease proteolytic subunit (Bacillus subtilis (strain 168)), P80244. purified B. subtilis ClpP, FRET peptide cleavage, 20 min. Potency, µM (series often up to 57.5 µM). hit rate 1.9% among 340,000; active = well fitted falling curve with a large enough effect; inconclusive = small, poorly fitted or top-dose-only effect; inactive = no such curve, though single readings can be large or run the other way; also: the source files actives as falling curves though it sought activators and does not explain the sign; nearly all actives have a fitted effect of over 65% in size
#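 Buffer: 100 mM Tris/HCl pH8, 100 mM KCl, 0.05% low protease BSA, 2.5% glycerol, 0.01% Tween-20. ClpP 10 microg/mL final; 20 min RT; delta FRET normalized to ADEP and DMSO controls.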
# Menin-MLL FL inh: qHTS Assay for Inhibitors Targeting the Menin-MLL Interaction in MLL Related Leukemias: Competition With Fluorescein Labeled MLL-derived Peptide; Fluorescence polarization, fluorescein-MLL peptide displacement from menin; FP activity change, % at 61.4 µM; 290,000 tested, under 10 active; active = well fitted curve in the direction sought with a large enough effect in the polarisation, not every such curve was filed as active; inconclusive = small, poorly fitted or top-dose-only effect, or effect the other way, or a change in a side signal; inactive = no such curve, though single readings can be large or run the other way; the % refers to the polarisation
# Menin-MLL TR inh: qHTS Assay for Inhibitors Targeting the Menin-MLL Interaction in MLL Related Leukemias: Competition With Texas Red Labeled MLL-derived Mutant Peptide. Menin + Texas Red MLL mutant peptide, fluorescence polarization. Potency, µM (titrated, usually from 61.6 µM), most hits filed as inhibitors. hit rate 0.23% among 270,000. AID 1768, 2009; active = well fitted inhibition curve with a large enough effect in the polarisation, with a control signal flat, not every such curve was filed as active; inconclusive = small, poorly fitted or top-dose-only effect, or effect the other way, or a change in a side signal; inactive = no such curve, though single readings can be large or run the other way; the % refers to the polarisation
# Hits are given with their value; – = inactive; ? = inconclusive; · = not tested or not shown.
SMILES,Epigenetic reg,CXXC DNA block,PINK1 expr mod,ClpP mod,Menin-MLL FL inh,Menin-MLL TR inh
CN(C)c1ncc2nc(-c3cccs3)c(=O)n(-c3ccccc3)c2n1,·,·,39.8µM,·,?,–
CCN(CC(=O)NCc1ccc(Cl)cc1)C(=O)c1cc(S(=O)(=O)N2CCOCC2)ccc1C,·,·,–,14µM,·,·
Cc1ccccc1Cn1c2ccccc2c2cnn(CC(=O)NCc3cccc(Cl)c3)c(=O)c21,–,·,–,22.4µM,·,·
O=C1c2ccccc2NC(c2cccc(F)c2)N1Cc1ccccc1 (configuration not stated),·,–,–,–,–,–
COc1cc(OC)cc(OC2(C)CCN(Cc3ccc(OC(C)C)cc3)C2)c1 (configuration not stated),·,·,45µM,–,·,·
COc1ccc(C(=O)N2CCN(C)C(=O)[C@@H]2C)cc1OC1CCN(C(C)=O)CC1,·,–,–,32µM,·,·
COc1ccc(Cn2nnnc2C(c2cc3cccc(C)c3[nH]c2=O)N2CCOCC2)cc1 (configuration not stated),–,–,–,–,–,–
O=C(NCCCn1ccnc1)c1cc(-c2ccncc2)nc2ccccc12,–,–,–,·,–,–
Cc1cc(C(=O)NCCCn2ccnc2)sc1-c1ccccc1,–,–,–,22.4µM,–,–
Cc1nc2sc(C#N)c(N)c2c2c1CCCC2,–,–,–,–,–,–
c1ccc2sc(-c3cc4c(c(OC5CCOC5)c3)OCCN(Cc3cccn3-c3nccs3)C4)nc2c1 (configuration not stated),·,·,–,·,·,·
O=C(NCc1ccco1)c1cc2nc(-c3cccs3)cc(C(F)(F)F)n2n1,–,–,–,35.5µM,–,–
Cc1ccc(-n2nc3c(c2NC(=O)c2ccco2)CS(=O)C3)c(C)c1 (configuration not stated),·,·,–,25µM,·,·
Cc1cccc(-n2c(CCn3nc(C)c([N+](=O)[O-])c3C)n[nH]c2=S)c1,–,?,11.2µM,–,–,–
Cc1c(CN2CCOc3c(cc(-c4ncc(C(F)(F)F)cc4Cl)cc3OCC3CCCO3)C2)cnn1C (configuration not stated),·,·,–,·,·,·
Cc1c(C(=O)NCc2ccc(F)cc2)sc2ncnc(NCC3CCCO3)c12 (configuration not stated),·,·,–,·,·,·
Cc1cn2c(=O)c(S(=O)(=O)NCCc3ccc(Cl)cc3)c(C)nc2s1,–,·,–,?,·,·
Oc1[nH]c(N=C2N=c3ccccc3=N2)c2ccccc12,13µM,–,–,–,?,–
O=C(Cn1cc2ccccc2n1)N1CCOc2ccc(C(O)C3CCCCC3)cc2C1 (configuration not stated),·,·,–,·,·,·
Cc1ccc(-c2cc3nc(C)cc(NCc4ccco4)n3n2)cc1,–,–,–,28.2µM,–,–
Nc1nnc(SCC(=O)NCCNC(=O)CSc2nnc(N)s2)s1,·,·,–,–,·,·
Cc1c(C(=O)OCC(=O)NC2CCCCC2)oc2ccccc12,·,·,–,–,·,·
Cc1cnc(SCc2ccccn2)nc1C1CCCN(C(=O)c2scc3c2CCCC3)C1 (configuration not stated),·,·,–,·,·,·
Cc1cc(O)ccc1N/C=C(\C#N)c1nc2ccccc2o1,–,–,?,18µM,–,–
Cc1nc(SCc2nc3ccc(Br)cc3[nH]2)c2oc3ccccc3c2n1,·,·,–,·,·,·
SMILES,Epigenetic reg,CXXC DNA block,PINK1 expr mod,ClpP mod,Menin-MLL FL inh,Menin-MLL TR inh
CC(=O)Nc1cccc(NC(=O)CSc2nc(=O)n(CCCN3CCOCC3)c3c2CCC3)c1,·,·,–,28.2µM,·,·
COc1ccc(OC)c(NC(=O)CCN2CCN(C/C=C/c3ccccc3)CC2)c1,·,–,–,–,–,?
c1ccc(Cc2c(-c3ccccc3)nc3c4ccccc4ccn23)cc1,·,·,–,31.6µM,·,·
CCOc1ccc(NC(=O)C2CCCN(c3nn4cc(-c5ccc(OC)cc5)nc4s3)C2)cc1 (configuration not stated),–,·,–,–,·,·
CSc1nnc(CNC(=O)/C=C/c2ccccc2Cl)n1-c1ccc(F)cc1,·,·,–,·,·,·
Nc1c(C(=O)CSc2nnnn2-c2ccc(O)cc2)c(=O)[nH]c(=O)n1C1CC1,·,·,–,–,·,·
Cc1ccccc1OCCSc1nc2ccc(NC(=O)c3cccc(F)c3)cc2s1,–,·,–,22µM,·,·
CCOc1ccc2oc(C(=O)OCC(=O)NC3CCCC3)c(C)c2c1,·,·,–,–,·,·
Cc1cc2c(c(=O)n1CCN(C)C)C(c1ccncc1)C(C#N)=C(N)O2 (configuration not stated),–,–,–,2.5µM,–,–
CN(Cc1ccccc1)C(=O)CCSc1nc(-c2ccc3c(c2)OCO3)cc(C(F)(F)F)n1,–,–,–,17.8µM,–,–
COC(=O)c1c(OCc2ccccn2)cc(=O)n2c1CCN(C(=O)c1n[nH]c3c1CCCC3)CC2,·,·,–,·,·,·
O=C1c2cc3ccccc3c(-c3ccccc3)c2C(=O)N1c1ccccn1,–,–,–,31.6µM,?,–
Cc1cc(-c2ccnc(-n3ncc(C(=O)NCC4COCCO4)c3C3CC3)n2)c(C)s1 (configuration not stated),·,·,–,·,·,·
Cc1ccc2nc(SCC(=O)N3CCC4(CC3)CC4C(=O)Nc3ccc(F)c(F)c3)[nH]c2c1 (configuration not stated),·,·,–,·,·,·
COc1ccc(C2CC(c3cccs3)=NN2C(=O)CSc2nc3ccccc3s2)cc1 (configuration not stated),–,–,–,?,–,–
O=C(Nc1nnc(CSCc2ccc(Cl)cc2)s1)c1cccc([N+](=O)[O-])c1,–,–,?,25µM,–,?
O=C(NCC1CCCO1)C1c2ccccc2C(=O)N1Cc1ccc2c(c1)OCO2 (configuration not stated),–,–,–,22.4µM,–,–
Cc1onc(-c2c(F)cccc2Cl)c1C(=O)NCc1ccc2c(c1)OCO2,·,–,–,28µM,·,·
COc1ccc(-c2cncnc2-c2ccc(OC)cc2O)cc1,·,?,–,–,–,–
COc1ccc(OCC(=O)Nc2sc3c(c2C(=O)NCC2CCCO2)CCC3)cc1 (configuration not stated),–,–,11.2µM,–,–,·
Cc1[nH]c2ccccc2c1/C=C/c1nc2ccccc2c(=O)n1-c1cccc([N+](=O)[O-])c1,–,–,–,–,–,?
Cc1cc(C)c(C(=O)C(C)OC(=O)C2=COCCO2)cc1C (configuration not stated),·,–,–,–,·,·
Cc1cc(C)c2cc(C#N)c(NCCOC(=O)c3ccccc3C)nc2c1,–,?,–,28.2µM,–,–
Cc1nc2cc(NC(=O)[C@@H]3C[C@@H](Sc4ccccn4)CN3Cc3cccc(F)c3)ccc2s1,·,·,–,·,·,·
Nc1ccc(-c2nc3ccc(N)cc3s2)cc1,–,–,–,·,–,·
CCCCNC(=O)c1cc2c(=O)n3cccc(C)c3nc2n(Cc2ccncc2)c1=N,–,–,?,3.55µM,–,–
